Screening data deposited in PubChem by National Center for Advancing Translational Sciences (NCATS).
Most compounds without a hit are left out; they make up all but 7.3% or so of the library.
Gal4-VP16 FLuc: Gal4-VP16 reporter inhibition counter-screen; Drosophila S2 Gal4-VP16 UAS-luciferase, luminescence, 20 h; Potency, µM (doses to about 53.6 µM), inactives show top-dose activity, negative = inhibition, hits mostly inhibitors; 3.5% of 310,000 active; AID 2546;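 further: Gal4-VP16 expression switched on by copper sulfate through the metallothionein promoter; nearly all actives have a fitted effect of over 50% in size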
RORg inh: inhibitors of mouse ROR gamma transcriptional activity. Drosophila S2 Gal4-RORgamma UAS-luciferase reporter, 20 h. Potency, µM (highest dose often 53.6 µM), inactives show at the top dose activity change, negative = inhibition, actives largely listed as inhibitors. 5.4% of 310,000 active. AID 2551; further: nearly all actives have a fitted effect of over 60% in size
Target sequence (P51450 whole entry, looked up, the tested form may be a part): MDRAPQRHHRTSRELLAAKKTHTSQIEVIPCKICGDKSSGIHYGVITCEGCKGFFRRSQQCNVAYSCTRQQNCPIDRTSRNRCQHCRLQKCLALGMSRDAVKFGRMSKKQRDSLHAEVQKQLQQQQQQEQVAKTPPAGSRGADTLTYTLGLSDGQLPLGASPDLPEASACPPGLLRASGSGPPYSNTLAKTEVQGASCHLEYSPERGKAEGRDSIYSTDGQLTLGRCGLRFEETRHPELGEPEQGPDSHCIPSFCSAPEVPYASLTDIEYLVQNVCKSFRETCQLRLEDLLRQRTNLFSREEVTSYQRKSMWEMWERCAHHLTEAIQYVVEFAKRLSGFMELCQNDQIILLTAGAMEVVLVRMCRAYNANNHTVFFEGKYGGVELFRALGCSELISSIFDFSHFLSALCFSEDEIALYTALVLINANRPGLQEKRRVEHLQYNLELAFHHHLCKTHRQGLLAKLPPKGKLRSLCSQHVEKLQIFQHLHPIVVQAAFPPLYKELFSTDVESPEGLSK
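Drosophila Schneider cells stably carrying a metallothionein-driven Gal4 DBD–ROR gamma fusion and a UAS-Photinus luciferase reporter were exposed to compound for 1 hr, then induced with copper sulfate (700 uM final) for 20 hr at ambient temperature before luminescence reading.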
Tau fluor cs: counter-screen for tau fibril formation inhibitors; tau K18 P301L Alexa594 fluorescence, heparin fibrillization; Potency, µM (series often up to 57.7 µM), for inactives: at the highest dose activity change, negative = decrease; 0.93% of 280,000 active; AID 1463; further: nearly all actives have a fitted effect of over 55% in size
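Human tau K18 P301L (15 uM unlabeled, 0.24 uM Alexa 594-labeled) in 100 mM sodium acetate pH 7 with 20 uM heparin, 6 hr at 37 C. ThT 30 uM added, 1 hr ambient; Alexa 594 FP and total fluorescence read at 555/632 nm.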
Tau fibril ThT: blocks human tau fibril formation measured by thioflavin T; 2.1% of 270,000 active; P10636; Potency, µM (doses to about 57.4 µM), for the others: at the highest dose activity, negative = inhibition, hits mostly inhibitors; AID 1460; recombinant tau K18 P301L (four-repeat tau fragment), heparin-induced fibrillization, ThT fluorescence; further: nearly all actives have a fitted effect of over 55% in size
Target sequence (P10636 561-689 P618L limits assumed): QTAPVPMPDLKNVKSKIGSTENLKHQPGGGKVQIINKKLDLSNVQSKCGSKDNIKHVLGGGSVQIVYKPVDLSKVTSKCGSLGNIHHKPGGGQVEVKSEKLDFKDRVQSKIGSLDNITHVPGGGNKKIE
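Tau K18 P301L fragment (15 uM unlabeled plus 0.24 uM Alexa 594-labeled) in 100 mM sodium acetate pH 7 with compound, fibrillization induced by 20 uM heparin for 6 hr at 37 C. Thioflavin T (30 uM) added, fluorescence read after 1 hr (ex 450, em 510 nm).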
Tau fibril FP: tau fibrillization inhibition (FP) | P10636 | K18 P301L tau heparin fibrillization, Alexa594 FP, 6 h | Potency, µM (series often up to 57.7 µM), inactives show at the top dose activity, negative = inhibition, hits mostly inhibitors | 0.39% of 280,000 active | AID 1468; further: nearly all actives have a fitted effect of over 55% in size
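Recombinant K18 P301L […], labeled with Alexa 594 at 0.24 uM over 15 uM unlabeled; heparin inducer 20 uM final; 37 C, 6 hr; FP endpoint.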
Active calls of the source: *; ? = inconclusive; . = no result shown; [ ] = another dose, or the depositor's remark. The call rests on the fitted dose curve; in most records, active means well fitted curve in the direction sought with a large enough effect; inconclusive means small, poorly fitted or top-dose-only effect, or another doubt; inactive means no such curve, though single readings can be large; an effect the other way counts as inactive or inconclusive. On the % scale 0 is the no-effect control and ±100 the full control effect; potency means the concentration at half of the fitted maximal effect.

SMILES	Gal4-VP16 FLuc	RORg inh	Tau fluor cs	Tau fibril ThT	Tau fibril FP
COc1ccc(N(C)S(=O)(=O)c2cccc(C(=O)Nc3nc4ccccc4[nH]3)c2)cc1	11µM*	4µM*	?	6%	-1%
O=C(CCN1C(=O)/C(=C/c2ccccc2Cl)SC1=S)Nc1ccccn1	-6%	-33%	.	.	.
Cn1cccc1C(=O)N1CCC2(CC1)CCN(c1ccc(-c3ccccc3)cc1)CC2	-2%	-22%	.	.	.
Cc1cc(C)cc(OCC(=O)Nc2ccc(Cl)c(-c3nc4ncccc4o3)c2)c1	.	.	?	?	-16%
Cc1ccc(Nc2cc(C)c(C#N)c3nc4ccccc4n23)c(C)c1	.	.	-21%	-16%	0%
O=C(NCc1ccco1)c1ccc2c(c1)C(=O)c1ccccc1-2	5%	-22%	-29%	13µM*	?
Cc1[nH]c(=O)c(C#N)cc1-c1ccc2nccn2c1	3%	-2%	-2%	6%	-5%
Cc1ccc(-n2c(=O)c3c(C)c(C(=O)N(C)C)sc3n(CC(=O)N(C)c3ccccc3)c2=O)cc1C	.	.	-1%	0%	2%
C=C(C)CNC(=S)N1CCN(C(c2ccccc2)c2ccccc2)CC1	?	?	-23%	-6%	?
Cc1cccc(C(=O)O/N=C/c2c(N3CCOCC3)n(C)c3ccccc23)c1	3.5µM*	1.6µM*	?	-11%	12%
CNS(=O)(=O)c1cn(CC(=O)N2CCN(c3cccc(Cl)c3)CC2)cc1S(=O)(=O)NC	.	.	-6%	-4%	-5%
O=[N+]([O-])c1ccc(N2CCN(c3cccc(Cl)c3)CC2)cn1	-2%	38%	.	.	.
CCCNC(=S)N1CCC(NC(=O)c2cccc(C)c2)CC1	0%	-13%[1.91 µM]	.	.	.
COc1ccc(/C=C/C(=O)NC(=S)NCC2CCCO2)cc1 (configuration not stated)	-3%	1µM*	-7%	-1%	-5%
Cc1ccc(NC(=O)c2ccc(CSc3ccccn3)cc2)c(O)c1	2%	30%	18µM*[quencher]	?	19%
COc1ccc2c(c1)CC(C(=O)NCCN1CCN(c3cccc(Cl)c3)CC1)CO2 (configuration not stated)	.	.	-20%	?	0%
C/C(=N\O)c1cc(Cl)cc(Cl)c1O	-2%	?	-12%	-12%	-4%
CCCCNC(=O)c1cnc2c(-c3ccc(OCC)c(OCC)c3)c(C)nn2c1-c1ccccc1	.	.	-16%	-13%	0%
Cc1ccc([N+](=O)[O-])cc1NC(=S)NC(=O)c1cccnc1	-24%	13µM*	-6%	-3%	2%
Cc1csc(NC(=O)c2ccc(C)c(S(=O)(=O)N3CCCCC3)c2)n1	-4%	-4%	-10%	-10%	-4%
COc1ccc(NC(=O)Cn2ccn(-c3ccc(F)c(F)c3)c(=O)c2=O)cc1Cl	.	.	?	?	-7%
CCN(CC(=O)NCc1ccc(F)cc1)C(=O)/C=C/c1ccc(S(=O)(=O)N(CC)CC)cc1	-8%	?	.	.	.
Cc1ccc(-c2cc3cccc[n+]3cc2-c2ccc(C)cc2)cc1	13µM*	?	-21%	?	4%
C=CCc1cccc(C2C(C)CCC3C(=O)N4C(Cc5c([nH]c6ccccc56)C4c4cc(OC)c(OC)c(OC)c4)C(=O)N32)c1 (configuration not stated)	-7%[10 µM]	-7%[10 µM]	?	-14%[11.5 µM]	0%[11.6 µM]
O=C(Nc1nc2ccccc2n1CCOc1ccccc1)c1ccco1	5µM*	2µM*	-7%	-14%	-2%
SMILES	Gal4-VP16 FLuc	RORg inh	Tau fluor cs	Tau fibril ThT	Tau fibril FP
Cc1cc(C)cc(C(=O)NC(=S)Nc2cccnc2)c1	?	10µM*	.	.	.
CCOc1ccc(C(=O)Nc2ccc(-c3nc4cc(CC)ccc4o3)cc2)cc1	.	.	-6%	-10%	1%
COc1ccc(/C=C2\CCc3ccccc3C2=O)cc1OC	-10%	44%	-18%	?	3%
O=C(CCSCc1ccccc1Cl)N1CCN(c2ccc(F)cc2)CC1	.	.	-14%	?	9%
COc1ccc(CNC(=O)C2CCN(S(=O)(=O)c3ccc4c(c3)C(C)(C)C(=O)N4C)CC2)cc1	-5%	0%	.	.	.
COc1ccc(CN(N=O)C2CC(=O)N(c3ccc(OC)cc3)C2=O)cc1 (configuration not stated)	14µM*	?	0%	7%	-6%
Cc1ccc(SCCNC(=S)Nc2ccc(C)c(C)c2)cc1	8.9µM*	4.5µM*	?	-5%	-6%
O=C(Nc1ncc(Cc2ccc(Cl)cc2Cl)s1)c1ccc([N+](=O)[O-])cc1	3.5µM*	2.2µM*	?	-15%	-4%
O=C(NC(=S)Nc1ccc(Br)cn1)c1cccs1	8.9µM*	2.2µM*	-5%	-1%	-6%
O=C1OC2(CCCCC2)OC(=O)C1=CNc1ccc2c(c1)OCO2	-17%	0%	-11%	1%	1%
Cc1nc2cnc(N(C)C)nc2n(CCc2ccccc2)c1=O	-3%	24%	.	.	.
COc1cc(/C=C2/C(=N)N3C=CSC3=NC2=O)ccc1OCCCOc1cc(C)ccc1C	11µM*	10µM*	-24%	?	-3%
O=C(CCCC1=NS(=O)(=O)c2ccccc2N1)Nc1ccccc1	-2%	-12%	.	.	.
O=C(NC(NC(=S)Nc1ccccc1)C(Cl)(Cl)Cl)c1cccc(Cl)c1 (configuration not stated)	?	11µM*	?	8%	?
C=CCSC(=C(C#N)C#N)c1cc2c([nH]1)CCCC2	?	?	?	10µM*	-1%
COC(=O)c1ccc(-c2noc(CN(Cc3nccn3C)C(C)C)n2)cc1	-6%	10µM*	2%	-2%	-4%
CCOC(=O)c1c(NC(=O)c2cc(-c3ccc(OC)cc3)on2)sc(C)c1C	.	.	-8%	?	-5%
O=C(Nc1nnc(SCC(=O)N2CCCc3ccccc32)s1)c1ccccc1	?	6.3µM*	-19%	-5%	1%
CCNC(=S)NNC(=O)CCn1c2ccccc2c2ccccc21	?	?	-4%	2%	2%
COc1cc(/C=N/Nc2nc(=O)[nH]nc2C)cc([N+](=O)[O-])c1O	-4%	-47%	-24%	14µM*	0%
CCOc1cc(CNc2ccc3[nH]c(=O)[nH]c3c2)ccc1OCC(=O)NC(C)(C)C	.	-25%[0.365 µM]	?	13µM*	?
CC(C)(C)n1ncc2c(=O)n(CC(=O)OCc3ccccc3)cnc21	1.6µM*	8.9µM*	-13%	-19%	-3%
COc1ccc(-c2nnn3c2nc(NCCc2ccc(OC)c(OC)c2)c2ccccc23)cc1	.	.	?	?	6%
